# In the library only some 19% were active in any assay of this set; here they are far more common.
# DT40 TDP1 no CPT: qHTS for Inhibitors of human tyrosyl-DNA phosphodiesterase 1 (TDP1): qHTS in cells in absence of CPT; DT40 Tdp1-/- hTDP1 cells, no CPT, ATP luminescence, 48 h; Potency, µM (top dose mostly 46.2 µM), without a hit: at the highest dose activity change, negative = growth inhibition, most hits filed as inhibitors; 420,000 compounds, 15% hits; AID 686978, 2013; also: nearly all actives have a fitted effect of over 55% in size
#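 DT40 Tdp1-/-;hTDP1 cells, no CPT (DMSO vehicle only), 400 cells/well; compounds pin-transferred; ≥48 hr, 37 °C; CellTiter-Glo 30 min RT dark, luminescence read.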
# RORg inh: blocks mouse ROR gamma transcriptional activity. P51450. Drosophila S2 Gal4-RORgamma UAS-luciferase reporter, 20 h. Potency, µM (titrated, usually from 53.6 µM), without a hit: at the highest dose activity change, negative = inhibition, usual class: inhibitors. 310,000 compounds, 5.4% hits. AID 2551; also: nearly all actives have a fitted effect of over 60% in size
# Target sequence (P51450 whole entry, looked up, the tested form may be a part): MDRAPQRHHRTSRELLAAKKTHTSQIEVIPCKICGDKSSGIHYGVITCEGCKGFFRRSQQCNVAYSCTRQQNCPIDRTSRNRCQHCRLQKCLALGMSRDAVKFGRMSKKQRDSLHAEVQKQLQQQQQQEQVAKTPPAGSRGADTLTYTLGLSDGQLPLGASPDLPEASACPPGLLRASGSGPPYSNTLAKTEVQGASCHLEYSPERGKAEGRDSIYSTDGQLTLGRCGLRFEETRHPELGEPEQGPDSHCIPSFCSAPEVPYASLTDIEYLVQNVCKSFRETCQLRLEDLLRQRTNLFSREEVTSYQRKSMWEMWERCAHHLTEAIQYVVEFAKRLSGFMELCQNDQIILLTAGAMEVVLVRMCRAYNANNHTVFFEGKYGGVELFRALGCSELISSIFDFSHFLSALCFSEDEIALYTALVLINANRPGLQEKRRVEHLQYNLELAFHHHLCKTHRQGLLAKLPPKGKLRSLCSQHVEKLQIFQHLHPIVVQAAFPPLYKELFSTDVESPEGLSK
#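 Drosophila Schneider cells stably carrying a metallothionein-driven Gal4 DBD–ROR gamma fusion and a UAS-Photinus luciferase reporter were exposed to compound for 1 hr, then induced with copper sulfate (700 uM final) for 20 hr at ambient temperature before luminescence reading.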
# VP16 counter: counter-screen for ROR gamma inhibitors: Gal4-VP16 reporter; Drosophila S2 Gal4-VP16 UAS-luciferase, luminescence, 20 h; Potency, µM (top dose mostly 53.6 µM), for inactives: at the top dose activity, negative = inhibition, usual class: inhibitors; 310,000 compounds, 3.5% hits;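 also: Gal4-VP16 expression switched on by copper sulfate through the metallothionein promoter; nearly all actives have a fitted effect of over 50% in size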
# TDP1 inh: blocks human tyrosyl-DNA phosphodiesterase 1. AID 485290. Potency, µM (top dose mostly 130 µM), for the others: top-dose activity change, negative = inhibition, actives largely listed as inhibitors. recombinant TDP1, AlphaScreen DNA substrate cleavage. 350,000 compounds, 0.28% hits; also: nearly all actives have a fitted effect of over 40% in size
#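 Recombinant E. coli-expressed Tdp1 (1 nM) preincubated with compound 15 min at RT, then 5'-biotin/3'-phosphotyrosine-FITC DNA substrate (15 nM) added for 5 min. AlphaScreen beads (10 ug/ml) added, 10 min RT; tyrosine-FITC cleavage read as signal loss.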
# TDP1 cell CPT: DT40-hTDP1 cell growth loss with CPT. chicken DT40 Tdp1-/-;hTDP1 cells + 20 nM CPT, ATP luminescence, 48 h. Potency, µM (series often up to 46.2 µM), for inactives: at the top dose activity change, negative = growth inhibition, hits mostly inhibitors. 420,000 compounds, 12% hits; also: nearly all actives have a fitted effect of over 55% in size
#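 Cell growth measured by CellTiter-Glo luminescence after a minimum 48 h, 37 C compound exposure with 20 nM CPT in Tdp1-knockout DT40 cells stably expressing hTDP1, seeded 400/well; qHTS titration format.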
# * marks the source's active call; other numbers are inactive results; ? = inconclusive; / = no result given; [ ] = another dose, or the depositor's remark. Calls follow the shape of the dose curve; as a rule, active = well fitted curve in the direction sought with a large enough effect; inconclusive = small, poorly fitted or top-dose-only effect, or another doubt; inactive = no such curve, though single readings can be large; an effect the other way counts as inactive or inconclusive. % is scaled to controls: 0 for no effect and ±100 for the full control effect; potency is read from the fitted curve at half-maximal effect.
SMILES,DT40 TDP1 no CPT,RORg inh,VP16 counter,TDP1 inh,TDP1 cell CPT
CCN(CC)c1cc(C)c2cc(NC(=O)c3cc(OC)cc(OC)c3)ccc2n1,?,/,/,6%,?
CCOC(=O)C1=C(C)N(Cc2ccccc2)C(=O)NC1c1ccc(OC)cc1 (stereo not given),-20%,?,7%,4%,-17%
Cc1noc(C)c1-c1ccc2ncnc(NC3CC3)c2c1,21µM*,-25%,-16%,/,?
COc1ccc(/C(C)=N/NC(=O)C2CC2)cc1,21%,11%,-13%,5%,21%
CC1=NN(c2ccccc2)C(=O)/C1=C\C=C1\N(C)c2ccccc2C1(C)C,23µM*,10%,-20%,-11%,?
Cc1ccc(OCC(O)Cn2c(=N)n(CCN3CCOCC3)c3ccccc32)cc1 (stereo not given),23µM*,0%,0%,5%,?
O=C(CSc1nnnn1-c1cccnc1)Nc1cccc(Cl)c1,-10%,-5%,7%,11%,-3%
O=C1CCCc2c1[nH]c1c(Br)cccc21,-22%,0%,-3%,1%,-16%
Cc1c(C#N)c(NC(=O)CCl)n(Cc2ccc(F)cc2)c1C,5.8µM*,-43%,?,8%,5.2µM*
Cc1ccc2nc(SCc3ccccc3)c(C=O)c(=O)n2c1,-30%,0%,0%,-5%,-3%
COc1cc(C)ccc1S(=O)(=O)NC(=O)C1(C)CCN1C(=O)COc1ccc(Cl)cc1 (stereo not given),-4%,/,/,/,2%
CC(=O)c1cnc(SCc2ccc(Cl)cc2)nc1C,0%,1%,-5%[10 µM],-5%,18%
OC(CN1CCN(C(c2ccccc2)c2ccccc2)CC1)c1ccc(Br)cc1 (stereo not given),?,18%,5%,/,18µM*
CCNC(=O)Cn1cc(C(F)(F)F)cc(Cl)c1=O,12%,-4%,-5%,2%,-21%
C[C@@H]1[C@H](O)[C@@H](C)/C=C/C=C/C=C/C=C/C=C/C=C/C=C/[C@H](O[C@@H]2O[C@H](C)[C@@H](O)[C@H](N)[C@@H]2O)C[C@@H]2O[C@](O)(C[C@@H](O)C[C@@H](O)[C@H](O)CC[C@@H](O)C[C@@H](O)CC(=O)O[C@H]1C)C[C@H](O)[C@H]2C(=O)O,/,0%,-1%,7%,/
S=c1[nH]nc(-c2ccncc2)n1/N=C/c1cccc(Cl)c1,-28%,4.5µM*,-23%,2%,-21%
O=C(Nc1nc2ccccc2[nH]1)c1ccc(Cl)c([N+](=O)[O-])c1,?,2.8µM*,?,3%,?
C[C@H]1C=C2C=C[C@H](C)[C@H](CC[C@@H]3C[C@@H](O)CC(=O)O3)[C@H]2[C@@H](OC(=O)[C@@H](C)CCO)C1,27µM*,41%,2%,12%,27µM*
CCCn1c(N2CCN(C(=O)Nc3ccc(Cl)cc3)CC2)nc2ccccc21,23µM*,15%,-8%,0%,?
CCOC(=O)C1CCN(CC(O)COc2ccc(C(C)=O)cc2)CC1 (stereo not given),-1%,?,7%,0%,9%
COc1ccc(CCNC(=O)Cn2nc(C)c3c(C)n(-c4ccc(C)cc4)nc3c2=O)c(OC)c1,?,/,/,/,16µM*
CC(=O)Nc1ccc(Nc2nc(C)nc3c2oc2ccccc23)cc1,?,-36%,-24%,7%,?
CCCC[C@@H]1CNC(=O)C(=O)N1CC(C)(C)C,7%,-2%,2%,-8%,1%
Cc1nn(-c2ccccc2)c(N)c1C1(O)C(=O)N(C)c2ccccc21 (stereo not given),?,6%,-6%,0%,23µM*
O=S(=O)(Nc1ccc2c(c1)OCCO2)c1cccc2cccnc12,?,-19%,-4%,6%,-20%
SMILES,DT40 TDP1 no CPT,RORg inh,VP16 counter,TDP1 inh,TDP1 cell CPT
Cc1ccc(C(=O)c2cn(CC(=O)Nc3ccc(C)cc3Cl)c3nc(C)ccc3c2=O)cc1,23µM*,/,/,-1%,10µM*
Cc1ccc2c(c1)NC(=O)C(CC(=O)NCCCN1CCCC1=O)O2 (stereo not given),-13%,-20%,-1%,-4%,?
CN(Cc1ccccc1)c1nc2c(c(=O)[nH]c(=O)n2C)n1CCCc1ccccc1,35µM*,?,-12%,8%,29µM*
CC(C)C(=O)Nc1ccc(NC(=S)NC(=O)c2ccc([N+](=O)[O-])cc2)cc1,-17%,10µM*,0%,2%,?
Cc1nc(-c2ccc(F)cc2)sc1CCNC(=O)C(=O)Nc1ccc2c(c1)OCO2,-29%,/,/,-1%,?
C=CC[n+]1c(-c2ccc(Cl)cc2Cl)csc1Nc1c(C)n(C)n(-c2ccccc2)c1=O,3.7µM*,?,-12%[10 µM],3%,5.2µM*
CCOC(=O)Cc1csc(NC(=O)Cc2ccc([N+](=O)[O-])cc2)n1,-23%,1%,1%,2%,-26%
Cc1occc1C(=O)NCc1nc(-c2ccccc2)no1,-5%,?,3%,/,-4%
O=C1c2ccccc2-c2onc3ccc(Oc4ccccc4)c1c23,2.6µM*,?,?,8%,3.3µM*
CCN(CC(=O)NCc1cccs1)C(=O)COc1ccc(C(N)=O)cc1,14%,/,/,0%,-6%
O=C(Nc1ccc(S(=O)(=O)NCCc2ccccc2)cc1)c1ccco1,?,?,-22%,9%,-27%
COc1ccc2oc(C(=O)Nc3ccc(S(=O)(=O)N(C)C4CCN(C)CC4)cc3)c(C)c2c1,18µM*,-10%,-8%,3%,?
COc1ccc(NC(=O)Cn2c(=O)c(-c3cc(C)ccc3NC(C)=O)nc3ccccc32)c(OC)c1,-13%,/,/,3%,-6%
COc1cccc(OC)c1/C(O)=C(\C#N)c1nc2ccccc2[nH]1,13µM*,3%,-8%,8%,?
CCCNC(=S)Nc1ccc(Cl)cc1Cl,-21%,11µM*,?,-4%,-19%
CCn1cc(C(=O)NCCC(C)C)c(=O)c2cc(S(=O)(=O)N(C)C3CCCCC3)ccc21,?,/,/,7%,-21%
CCC(=O)c1cn(CC(=O)Nc2ccccc2F)c2ccccc12,-16%,6%[1.91 µM],3%,/,-1%
COc1ccc(S(=O)(=O)N2CCOC2CNC(=O)C(=O)NCCN2CCOCC2)cc1OC (stereo not given),2%,-25%,-4%,3%,-5%
COC(=O)Cc1[nH]n(-c2nc3ccccc3s2)c(=O)c1C(C)=O,10µM*,?,-20%,/,-18%
CCOC(=O)c1c(C)[nH]c(C)c1-c1ccccc1OC,?,-1%,-13%,-3%,-12%
Clc1ccc(N2CCN(Cc3nnc(-c4ccc5c(c4)OCO5)o3)CC2)cc1,18µM*,/,/,0%,?

# Compound activity from PubChem BioAssay.
